Source: PubChem (Fisher Drug Discovery Resource Center)
mcGAS lum – inhibitors of mouse cGAS | Q8C6L5 | recombinant cGAS, Kinase-Glo ATP depletion luminescence | inhibition, % at 12.5 µM | 160,000 tested, 0.15% active | AID 1259399;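 note: 0% = negative control wells and 100% = reference inhibitor with no enzyme activity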
Target sequence (Q8C6L5 whole entry, looked up): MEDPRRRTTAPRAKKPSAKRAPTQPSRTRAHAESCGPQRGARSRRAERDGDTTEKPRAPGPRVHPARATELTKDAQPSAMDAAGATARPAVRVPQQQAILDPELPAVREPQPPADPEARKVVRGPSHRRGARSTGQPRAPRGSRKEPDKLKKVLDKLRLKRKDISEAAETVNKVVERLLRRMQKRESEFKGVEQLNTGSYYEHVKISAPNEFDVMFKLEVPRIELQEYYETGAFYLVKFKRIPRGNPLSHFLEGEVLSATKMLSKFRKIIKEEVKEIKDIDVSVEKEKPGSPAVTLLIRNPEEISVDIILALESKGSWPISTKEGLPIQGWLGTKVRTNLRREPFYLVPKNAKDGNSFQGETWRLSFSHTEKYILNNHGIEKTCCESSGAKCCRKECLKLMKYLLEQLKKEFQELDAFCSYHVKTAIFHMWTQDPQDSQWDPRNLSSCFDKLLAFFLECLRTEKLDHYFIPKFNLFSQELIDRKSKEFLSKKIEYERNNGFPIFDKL
hcGAS lum – inhibitors of human cGAS; recombinant h-cGAS, ATP depletion, Kinase-Glo luminescence; Q8N884; inhibition, % at 12.5 µM; 290,000 tested, 0.081% active; AID 1259398;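 note: 0% = vehicle reaction and 100% = reaction without DNA for no activity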
NPYLR7 agonist – mosquito NPYLR7 agonism; HEK293T NPYLR7/Galpha15, GCaMP6s calcium fluorescence; activation, % at 10 µM; 270,000 tested, 0.15% active; AID 1259423; in the data active = activation above about 40%;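 note: 0% = vehicle and 100% = reference agonist at the receptor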
* = called active by the depositor; nt = no result given. Shown are actives, neighbours in structure and some others; about 0.28% of the full set was active somewhere. Cut-off read from the data, not from the text of the source, unless noted: active = inhibition above about 40%; inactive = the rest.

SMILES | mcGAS lum | hcGAS lum | NPYLR7 agonist
NC(=S)N/N=c1\oc2cc(O)ccc2cc1-c1nc2ccccc2[nH]1 | nt | 1 | 67*
CC1(C)CC(=N)C=C(N2CCOCC2)C1 | nt | -6 | 5
Cc1cc(NC(=O)CCNC(=O)C2CNCC(=O)N2)ccc1F (stereo unspecified) | nt | -3 | -4
Cc1ccc2c(n1)[nH]n1c(=O)cc(C)nc21 | nt | 43* | 7
O=C(O)c1ccc(Br)cc1I | 11 | 6 | -2
O=C(CSc1ccccc1)N1CCC(Cc2ccc(-c3ccccc3)cc2)CC1 | -5 | -7 | 3
O=C1/C(=C/c2ccc3c(c2)OCO3)Oc2c1ccc1c2CN(CC2CCCO2)CO1 (stereo unspecified) | -7 | -6 | 83*
CC(=O)NN1C(=O)/C(=C\c2ccc(O)cc2)SC1=S | -8 | -8 | 81*
O=C(COCc1ccccc1)N1CCN(Cc2ccc(-c3noc(-c4cccnc4)n3)cc2)CC1 | -8 | -4 | 1
COc1cc(C(=O)O)c(N)cc1OC(F)F | nt | 4 | -5
COc1cc(C)c(CN2CCN(Cc3nc4cc(Cl)ccc4c(=O)[nH]3)CC2)cc1OC | nt | 0 | 5
NC1=NC(=O)C(=Cc2ccc(F)cc2)S1 | nt | -7 | -5
CC1CC2(C)Oc3ccccc3C3OCC1(CO)C(C)C32 (stereo unspecified) | -6 | 0 | 43*
Nc1c2c(nc3ccccc13)CCCC2 | -3 | -2 | -5
O=C(NCCc1ccc2c(c1)OCO2)c1cccc(S(=O)(=O)N2CCOCC2)c1 | nt | 0 | 1
O=C(CSc1nc2ccccc2n1Cc1ccccc1)N/N=C\c1ccc(F)cc1 | nt | -1 | 5
O=C(c1cccs1)N1CCN(C(C(=O)N2CCOCC2)C2CCCC2)CC1 (stereo unspecified) | nt | -2 | -3
Cc1ccccc1C1c2ccsc2CCN1C(C)C(=O)N1CCCN(S(=O)(=O)c2ccc(Cl)cc2)CC1 (stereo unspecified) | -3 | -3 | 22
Oc1cc(O)c2c(c1)O[C@H](c1ccc(O)c(O)c1)[C@@H](O)C2 | -5 | -2 | -1
O=C(CSc1nc(=O)n(CCCO)c2c1CCCC2)Nc1cccc([N+](=O)[O-])c1 | 47* | -6 | -3
CC(C)=CCCC1=CC[C@H](C(=O)O)[C@H](C(=O)O)C1 | -5 | -4 | 2
Cc1cc(C)nc(SCc2cc(=O)c(OC(=O)Cc3cccs3)co2)n1 | 7 | 8 | -22
COc1ccc(-n2ccnc2-c2nc(-c3cccs3)oc2C)cn1 | nt | -10 | 57*
N#C/C(=C\c1ccc(N2CCCCC2)s1)c1cccc(Cl)c1 | nt | -2 | 28
O=c1[nH]c2c(Br)c(Br)c(Cl)cc2o1 | 90* | -1 | -2
SMILES | mcGAS lum | hcGAS lum | NPYLR7 agonist
O=c1[nH]c2ccc(S(=O)(=O)Nc3ccccc3Oc3ccccc3Cl)cc2o1 | nt | 10 | 13
CCOc1ccc(CC(=O)Oc2coc(CSc3nccc(C)n3)cc2=O)cc1 | 59* | 0 | -1
Cc1ccc2nc(Cn3cc(C(F)(F)F)cc(Cl)c3=O)cc(=O)n2c1 | nt | -1 | 3
CCn1cc(C(CC(=O)N2CCN(Cc3ccc4c(c3)OCO4)CC2)c2cc(OC)cc(OC)c2)c2ccccc21 (stereo unspecified) | 74* | -13 | nt
CC1CN(C(=O)C2CCN(C(=O)C(C)C)CC2)CC(C)O1 (stereo unspecified) | nt | 2 | 4
N#CC1C(=N)C(C#N)(C#N)C(c2cccs2)C2CSCC=C12 (stereo unspecified) | nt | -2 | 17
CCc1ccccc1C1c2cccn2CCCN1Cc1ccccc1[N+](=O)[O-] (stereo unspecified) | -3 | 1 | 12
CN(Cc1ccc(-c2ccc(Cl)cc2)o1)C(=O)CCl | 50* | -5 | 6
Cc1ccc(N2CCn3c2nc2c3c(=O)n(CCC(C)C)c(=O)n2C)c(C)c1 | nt | -5 | -1
COc1cc(CSc2nnc(NC(=O)C3CCC3)s2)cc(OC)c1 | 83* | -6 | 35
O=C1NC(=S)SC1=Cc1ccc(Cl)cc1 | 55* | 11 | -9
CCn1cc(C(CC(=O)NCc2ccc3c(c2)OCO3)c2cc(OC)cc(OC)c2)c2ccccc21 (stereo unspecified) | 1 | 3 | 3
O=C(c1ccccc1-c1nn[nH]n1)N1CCc2[nH]cnc2C1c1ccccn1 (stereo unspecified) | nt | -11 | 4
CCN(CC)c1ccc2cc(C(N)=O)/c(=N\NC(N)=S)oc2c1 | 3 | -7 | 130*
CC(C)NC(=O)C(C#N)=Cc1ccc(O)cc1 | 2 | 7 | 4
O=C(Oc1cc(OC(=O)c2ccccc2)c2c(c1)O[C@H](c1ccc(OC(=O)c3ccccc3)c(OC(=O)c3ccccc3)c1)[C@@H](OC(=O)c1ccccc1)C2)c1ccccc1 | nt | -6 | -6
CNC(=O)c1cnc(/C=C/c2cc(OC)c3c(c2)OCCO3)s1 | nt | 3 | -7
CC(C)c1nc(NC(=O)CS(=O)(=O)C2CCCC2)n(C)n1 | nt | -10 | 3
CCCCOc1ccc(S(=O)(=O)N2CCN(Cc3cc(=O)c(OCc4ccc(SC)cc4)co3)CC2)cc1 | -6 | -12 | 26
COc1ccccc1OCC1c2ccsc2CCN1C(=O)CN(CCC(C)C)S(=O)(=O)c1ccc(C)cc1 (stereo unspecified) | 0 | 3 | -1
O=c1[nH]c(CCl)nc2sc3c(c12)CCN(Cc1ccccc1)C3 | nt | 1 | 45*
CSCCC(C(=O)O)N1C(=O)/C(=C/c2ccc(C)cc2)SC1=S (stereo unspecified) | 29 | -1 | -5
CCc1ccc(/C=C2\C(=O)NN(c3ccc(Cl)c(Cl)c3)C2=O)cc1 | 15 | -8 | 6
NS(=O)(=O)c1ccc(CCNC2CC(=O)N(c3ccccc3F)C2=O)cc1 (stereo unspecified) | -5 | -6 | -4
N#CC(C#N)=C1C=C2C=C(N3CCc4ccccc4C3)CCC2CC1 (stereo unspecified) | nt | -4 | 87*
SMILES | mcGAS lum | hcGAS lum | NPYLR7 agonist
Cn1cc(S(=O)(=O)Nc2ccc(F)cn2)nc1Cl | nt | -4 | -5
COCc1cc(C)nc(OCC(=O)N/N=C\c2cc(Br)c(O)c(Br)c2)c1C#N | 0 | 0 | 1
N#Cc1ccc(NC(=O)NC2CC2c2c(F)cccc2F)cc1 (stereo unspecified) | nt | -6 | -21
N#Cc1c(N)nc2c(c1N)C(Sc1ccccc1)c1ccc(O)cc1O2 (stereo unspecified) | nt | -6 | 413*
CCOc1cc(/C=N\NC(=O)CSc2nc3ccccc3[nH]2)ccc1O | -7 | -6 | -1
COCCOc1ccc(NC(=O)N(C)C(C)C2(C)CC2)cn1 (stereo unspecified) | -15 | -7 | 134*
CCOc1ccc(S(=O)(=O)Nc2cc(Sc3ncn[nH]3)c(O)c3ccccc23)cc1 | 8 | -7 | -10
O=C(NCCC12CC3CC(CC(C3)C1)C2)c1ccc2c(=O)n3c(nc2c1)CCCCC3 | nt | 3 | 6
CCCN(Cc1cc(C)ccc1C)CC(O)Cc1ccccc1 (stereo unspecified) | 62* | -5 | 3
C=CCc1cc(CN2CCN(C)C3(CCN(C)CC3)C2)cc(OCC)c1O | nt | -2 | 14
Cc1ccccc1-n1nc(C(=O)N2CCC(N(C)C)C2)nc1CCc1ccccc1 (stereo unspecified) | -5 | 6 | nt
CCC(=O)Nc1sc2c(c1-c1nc3ccccc3s1)CCN(C(C)C)C2 | 97* | 80* | 36
COC(=O)/C(C#N)=C/c1c(Oc2ccc(C)cc2)nc2ccccn2c1=O | -8 | -8 | 10
Cc1ccc(Cl)c2sc(N(Cc3ccccn3)C(=O)Cc3ccc(S(C)(=O)=O)cc3)nc12 | nt | -12 | 2
